Assay results published in PubChem BioAssay (Tox21).
Records with an inconclusive call do not appear. The source made the active and inactive calls. Unless noted, calls come from the whole dose curve; as a rule, active = well fitted curve in the direction sought with a large enough effect in the repeat runs; inconclusive = weak or mixed curves; inactive = no such curve, though single readings can be large; an effect the other way counts as inactive or inconclusive.

Assays:
[1] = qHTS assay to identify small molecule antagonists of the peroxisome proliferator-activated receptor delta (PPARd) signaling pathway - cell viability counter screen (AID 743213); note: % is set by controls: 0 for no effect and ±100 for the full control effect; nearly all actives have a fitted effect of over 50% in size
How it was run: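 Same-well viability: cells pre-incubated 5 h, dosed with compound plus 300 nM L165041, kept 17 h at 37 C, FRET substrate 2 h RT, then CellTiter-Glo 30 min RT and luminescence.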

[2] = target: Peroxisome proliferator-activated receptor delta (Homo sapiens) (UniProt Q03181); assay: qHTS assay to identify small molecule antagonists of the peroxisome proliferator-activated receptor delta (PPARd) signaling pathway (AID 743215; active = well fitted inhibition curve with a large enough effect in the signal ratio in the repeat runs, not every such curve was filed as active; the % refers to the signal ratio;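 note: cells stimulated with agonist L165041 at 300 nM final during compound exposure; series mostly up to about 62 µM; % is set by controls: 0 for no effect and ±100 for the full control effect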)
Chain of Peroxisome proliferator-activated receptor delta (Homo sapiens) (Q03181 whole entry, looked up): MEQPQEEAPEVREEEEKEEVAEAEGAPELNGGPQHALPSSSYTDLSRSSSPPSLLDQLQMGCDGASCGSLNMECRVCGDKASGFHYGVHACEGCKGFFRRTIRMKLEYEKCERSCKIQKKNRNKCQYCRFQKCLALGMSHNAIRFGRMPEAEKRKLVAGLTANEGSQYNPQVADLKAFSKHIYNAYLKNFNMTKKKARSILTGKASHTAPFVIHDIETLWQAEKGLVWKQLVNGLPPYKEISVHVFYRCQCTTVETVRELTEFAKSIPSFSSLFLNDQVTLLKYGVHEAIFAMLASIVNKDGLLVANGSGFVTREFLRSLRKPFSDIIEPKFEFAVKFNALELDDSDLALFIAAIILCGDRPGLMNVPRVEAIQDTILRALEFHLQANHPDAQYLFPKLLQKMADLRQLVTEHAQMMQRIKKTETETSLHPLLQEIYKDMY
How it was run: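 Here, a reporter line (HEK293H, beta-lactamase under a UAS) measures PPARd signaling. Compounds are tested against agonist L165041 at 300 nM final concentration over 17 h at 37 C, with fluorescence read after substrate.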

[3] = qHTS assay to identify small molecule agonists of the farnesoid-X-receptor (FXR) signaling pathway - cell viability counter screen (AID 743218); note: % is set by controls: 0 for no effect and ±100 for the full control effect; nearly all actives have a fitted effect of over 45% in size
How it was run: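 Quantitative HTS counter screen measuring ATP-based viability via CellTiter-Glo luminescence in HEK 293T cells carrying a UAS-driven beta-lactamase reporter, after 16 h compound exposure at 37 C.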

[4] = qHTS assay to identify small molecule antagonists of the farnesoid-X-receptor (FXR) signaling pathway - cell viability counter screen (AID 743221; active = well fitted cell-killing curve with a large enough effect in the repeat runs, not every such curve was filed as active; note: % is set by controls: 0 for no effect and ±100 for the full control effect; nearly all actives have a fitted effect of over 50% in size)
How it was run: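 GeneBLAzer FXR-UAS-bla HEK 293T cells, compound plus chenodeoxycholic acid (50 uM final), 16 h at 37 C. CellTiter-Glo added to the same wells after the beta-lactamase read; luminescence read after 30 min at room temperature as viability.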

[5] = target: Vitamin D3 receptor (Homo sapiens) (UniProt P11473); assay: qHTS assay to identify small molecule agonists of the vitamin D receptor (VDR) signaling pathway (AID 743222; calls by dose curve; note: % is set by controls: 0 for no effect and ±100 for the full control effect)
Chain of Vitamin D3 receptor (Homo sapiens) (P11473 whole entry, looked up): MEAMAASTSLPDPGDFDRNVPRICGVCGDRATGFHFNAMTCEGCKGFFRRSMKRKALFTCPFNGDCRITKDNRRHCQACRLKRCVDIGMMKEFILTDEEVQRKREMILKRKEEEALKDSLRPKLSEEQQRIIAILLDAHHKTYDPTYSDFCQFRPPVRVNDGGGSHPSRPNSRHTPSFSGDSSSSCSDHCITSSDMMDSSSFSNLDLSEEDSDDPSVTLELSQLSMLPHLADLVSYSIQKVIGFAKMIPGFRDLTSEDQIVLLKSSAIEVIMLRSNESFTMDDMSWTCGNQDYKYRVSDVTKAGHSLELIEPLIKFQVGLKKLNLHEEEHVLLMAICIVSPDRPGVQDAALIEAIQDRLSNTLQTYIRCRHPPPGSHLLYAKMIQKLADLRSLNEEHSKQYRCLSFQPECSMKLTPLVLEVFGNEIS
How it was run: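 Tox21 cell reporter format: VDR-bla line, 16 h compound exposure in 5% CO2 at 37C, then fluorescence intensity after 2 h with LiveBLAzer B/G FRET substrate.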

[6] = target: Vitamin D3 receptor (Homo sapiens) (UniProt P11473); assay: qHTS assay to identify small molecule antagonists of the vitamin D receptor (VDR) signaling pathway (AID 743223; active = well fitted inhibition curve with a large enough effect in the signal ratio in the repeat runs, not every such curve was filed as active; the % refers to the signal ratio; note: % is set by controls: 0 for no effect and ±100 for the full control effect)
How it was run: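 VDR-bla cells were treated with compound plus 3 nM final 1alpha,25-dihydroxyvitamin D3 for 16 h at 37C. Beta-lactamase reporter read by B/G FRET substrate fluorescence after 2 h at room temperature. qHTS format.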

[7] = qHTS assay to identify small molecule agonists of the vitamin D receptor (VDR) signaling pathway - cell viability counter screen (AID 743224); note: series mostly up to about 63 µM; % is set by controls: 0 for no effect and ±100 for the full control effect; nearly all actives have a fitted effect of over 50% in size
How it was run: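 CellTiter-Glo viability readout on VDR-bla cells, measured after 16 h of compound treatment at 37C in the same wells.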

[8] = qHTS assay to identify small molecule antagonists of the vitamin D receptor (VDR) signaling pathway - cell viability counter screen (AID 743225); note: % is set by controls: 0 for no effect and ±100 for the full control effect; nearly all actives have a fitted effect of over 50% in size
How it was run: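 VDR-UAS-bla HEK 293T cells were plated and incubated 4 h at 37C, then dosed with compound plus 3 nM (final) 1-alpha,25-dihydroxyvitamin D3 for 16 h. After the 2 h beta-lactamase read, viability in the same wells was read as CellTiter-Glo luminescence after 30 min at room temperature.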

[9] = qHTS assay to identify small molecule agonists of the NFkB signaling pathway (AID 1159509; active = well fitted curve in the direction sought with a large enough effect in the signal ratio in the repeat runs, not every such curve was filed as active; the % refers to the signal ratio; note: series mostly up to about 61 µM; % is set by controls: 0 for no effect and ±100 for the full control effect)
How it was run: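 Beta-lactamase reporter assay run in quantitative high-throughput format on an NF-kB-responsive ME-180 line, with 5 hr compound treatment and a FRET-based blue/green fluorescence readout.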

[10] = qHTS assay to identify small molecule agonists of the NFkB signaling pathway - cell viability counter screen (AID 1159515; calls by dose curve; note: series mostly up to about 61 µM; % is set by controls: 0 for no effect and ±100 for the full control effect; nearly all actives have a fitted effect of over 55% in size)
How it was run: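 Tox21 library compounds were tested for cytotoxicity against NFkB-bla ME-180 cells during a 5 hr exposure at 37 C. CellTiter-Glo luminescence served as the viability read-out.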

[11] = qHTS assay to identify small molecule agonists of the endoplasmic reticulum stress response signaling pathway (AID 1159516; active = well fitted activation curve with a large enough effect in the signal ratio in the repeat runs, not every such curve was filed as active; the % refers to the signal ratio; note: % is set by controls: 0 for no effect and ±100 for the full control effect)
How it was run: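 Fluorescence at 460 and 530 nm (405 nm excitation) reports beta-lactamase from an ER stress response element in HeLa cells treated 5 hr at 37 C.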

[12] = qHTS assay to identify small molecule agonists of the endoplasmic reticulum stress response signaling pathway - cell viability counter screen (AID 1159517; calls by dose curve)
How it was run: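 After overnight attachment, ESRE-bla HeLa cells were treated with Tox21 library compounds for 5 hr. CellTiter-Glo luminescence, read 30 min post-addition at room temperature, reported viability.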

[13] = target: Nuclear receptor ROR-gamma (Homo sapiens) (UniProt P51449); assay: qHTS assay to identify small molecule antagonists of the retinoid-related orphan receptor gamma (ROR-gamma) signaling pathway (AID 1159521)
How it was run: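 Tet-on ROR-gamma CHO cells with ROR response element-luciferase reporter; compounds added 2 hr before 1 uM doxycycline induction, then 16 hr at 37 C. Antagonism scored as decreased ONE-Glo luminescence.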

[14] = qHTS assay to identify small molecule agonists of the AP-1 signaling pathway - cell viability counter screen (AID 1159525; calls by dose curve; note: nearly all actives have a fitted effect of over 55% in size)
How it was run: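 Intracellular ATP by Cell Titer Glo luminescence (30 min, RT) in the same ME-180 AP-1-bla wells after the 5 h compound exposure at 37 °C. Normalised to tetra n-octyl ammonium bromide and DMSO controls.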

[15] = qHTS assay to identify small molecule agonists of the AP-1 signaling pathway (AID 1159526; calls by dose curve; note: % is set by controls: 0 for no effect and ±100 for the full control effect)
[16] = qHTS assay to identify small molecule agonists of the RXR signaling pathway - cell viability counter screen (AID 1159529)
How it was run: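 RXR-alpha-UAS-bla HEK 293T cells in medium with 2% charcoal-stripped FBS were pre-incubated 5 hr, then compound-treated 16 hr at 37 C. Viability was read by CellTiter-Glo luminescence in the same wells as the beta-lactamase assay, with tetraoctyl ammonium bromide as positive control.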

[17] = target: Bile acid receptor (Homo sapiens) (UniProt Q96RI1); assay: qHTS assay to identify small molecule antagonists of the farnesoid-X-receptor (FXR) signaling pathway (AID 743217; active = well fitted inhibition curve with a large enough effect in the signal ratio in the repeat runs, not every such curve was filed as active; the % refers to the signal ratio; note: % is set by controls: 0 for no effect and ±100 for the full control effect)
Chain of Bile acid receptor (Homo sapiens) (Q96RI1 whole entry, looked up): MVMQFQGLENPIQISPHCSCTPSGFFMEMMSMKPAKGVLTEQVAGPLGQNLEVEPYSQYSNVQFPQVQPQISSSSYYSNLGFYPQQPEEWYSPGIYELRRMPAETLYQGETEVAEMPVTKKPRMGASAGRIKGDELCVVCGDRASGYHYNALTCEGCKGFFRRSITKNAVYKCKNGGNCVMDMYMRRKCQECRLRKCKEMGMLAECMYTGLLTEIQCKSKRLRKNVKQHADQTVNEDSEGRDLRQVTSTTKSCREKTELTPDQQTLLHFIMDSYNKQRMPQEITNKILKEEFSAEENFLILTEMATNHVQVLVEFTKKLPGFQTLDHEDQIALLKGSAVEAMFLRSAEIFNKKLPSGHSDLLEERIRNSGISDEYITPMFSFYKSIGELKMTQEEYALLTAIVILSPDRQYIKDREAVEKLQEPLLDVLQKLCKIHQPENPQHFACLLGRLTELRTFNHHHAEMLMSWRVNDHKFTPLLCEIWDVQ
How it was run: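 Test compounds are pin-transferred onto FXR-bla HEK 293T cells, then chenodeoxycholic acid is added at 50 uM final. After 16 h at 37 °C, LiveBLAzer B/G substrate is applied for 2 h at room temperature and fluorescence read.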

[18] = target: Bile acid receptor (Homo sapiens) (UniProt Q96RI1); assay: qHTS assay to identify small molecule agonists of the farnesoid-X-receptor (FXR) signaling pathway (AID 743220; active = well fitted activation curve with a large enough effect in the signal ratio in the repeat runs, not every such curve was filed as active; the % refers to the signal ratio; note: % is set by controls: 0 for no effect and ±100 for the full control effect)
How it was run: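 FXR-UAS-bla HEK 293T cells carrying a UAS-driven beta-lactamase reporter were plated for 5 h at 37C/5% CO2, then exposed to DMSO-dissolved Tox21 10K compounds for 16 h at 37C. A LiveBLAzer B/G FRET substrate was loaded for 2 h at room temperature before fluorescence reading.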

[19] = target: Retinoic acid receptor RXR-alpha (Homo sapiens) (UniProt P19793); assay: qHTS assay to identify small molecule agonists of the RXR signaling pathway (AID 1159527; calls by dose curve; note: % is set by controls: 0 for no effect and ±100 for the full control effect; nearly all actives have a fitted effect of over 35% in size)
Chain of Retinoic acid receptor RXR-alpha (Homo sapiens) (P19793 whole entry, looked up): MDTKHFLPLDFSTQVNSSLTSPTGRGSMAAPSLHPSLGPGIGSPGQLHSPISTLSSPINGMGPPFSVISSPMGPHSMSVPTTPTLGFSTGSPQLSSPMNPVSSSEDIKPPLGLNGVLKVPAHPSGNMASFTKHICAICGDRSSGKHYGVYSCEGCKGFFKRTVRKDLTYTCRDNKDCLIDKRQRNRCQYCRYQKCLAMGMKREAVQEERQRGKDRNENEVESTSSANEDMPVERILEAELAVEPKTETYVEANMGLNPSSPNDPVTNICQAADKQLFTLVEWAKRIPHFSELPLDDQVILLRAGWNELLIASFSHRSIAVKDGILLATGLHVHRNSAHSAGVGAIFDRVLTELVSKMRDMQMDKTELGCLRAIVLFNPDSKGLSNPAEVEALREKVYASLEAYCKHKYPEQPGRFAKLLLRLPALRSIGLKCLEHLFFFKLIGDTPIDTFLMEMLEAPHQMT
How it was run: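 GeneBLAzer RXR-alpha-UAS-bla HEK 293T cells in 2% charcoal-stripped FBS medium were exposed to compounds for 16 hr at 37 C in agonist mode. Beta-lactamase reporter read as 460/530 nm FRET ratio after 2 hr substrate loading.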

[20] = qHTS assay to identify small molecule antagonists of the retinoid-related orphan receptor gamma (ROR-gamma) signaling pathway - cell viability counter screen (AID 1159520)
How it was run: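 Cytotoxicity was read from cellular ATP (CellTiter-Glo luminescence) after 16 hr at 37 C with 1 uM doxycycline induction. The inducer was added 2 hr after compound transfer to Tet-on ROR gamma CHO cells.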

CCCCCCCCCCCCSC#N
inactive: Potency [1] | outcome [2] | Potency [3] | Potency [4] | outcome [5] | outcome [6] | outcome [7] | outcome [8] | outcome [9] | outcome [10] | outcome [11] | outcome [12] | Potency [13] | outcome [14] | Potency [15] | Potency [16]

CCCCCCCCCCCCCCCCN
inactive: Potency [1] | outcome [2] | outcome [17] | Potency [3] | outcome [18] | outcome [5] | outcome [6] | outcome [7] | outcome [8] | outcome [9] | outcome [10] | outcome [11] | outcome [12] | Potency [13] | outcome [14] | outcome [19] | Potency [16]

CCCCCO
inactive: Potency [1] | outcome [2] | outcome [17] | Potency [3] | outcome [18] | Potency [4] | outcome [5] | outcome [7] | outcome [8] | outcome [9] | outcome [10] | outcome [11] | Potency [20] | Potency [13] | outcome [14] | Potency [15] | Potency [16]

O=C(OCCOCCOCCOC(=O)c1ccccc1)c1ccccc1
inactive: Potency [1] | outcome [17] | Potency [3] | outcome [18] | Potency [4] | outcome [5] | outcome [6] | outcome [7] | outcome [8] | outcome [9] | outcome [10] | outcome [11] | outcome [12] | Potency [13] | outcome [14] | Potency [15]

Clc1cc(Cl)c2c(c1)N=C1CCCCCN1C2
inactive: outcome [2] | outcome [17] | Potency [3] | outcome [18] | Potency [4] | outcome [5] | outcome [7] | outcome [8] | outcome [9] | outcome [10] | outcome [11] | outcome [12] | Potency [13] | outcome [14] | Potency [15]

CC(C)CCCCCOC(=O)CS
inactive: Potency [1] | Potency [3] | Potency [4] | outcome [8] | outcome [9] | outcome [10] | outcome [11] | outcome [12] | Potency [13] | outcome [14] | Potency [15] | Potency [16]

O=Cc1ccc([N+](=O)[O-])cc1
inactive: Potency [1] | outcome [2] | Potency [3] | Potency [4] | outcome [5] | outcome [6] | outcome [7] | outcome [8] | outcome [9] | outcome [10] | outcome [11] | outcome [12] | Potency [13] | outcome [14] | outcome [19]

CCCCC(CC)COCCC#N (stereo not given)
inactive: outcome [2] | Potency [3] | Potency [4] | outcome [5] | outcome [8] | outcome [9] | outcome [10] | outcome [11] | outcome [12] | Potency [13] | outcome [14] | Potency [15] | Potency [16]

Oc1ccc(Oc2ccccc2)cc1
inactive: Potency [1] | outcome [2] | outcome [17] | Potency [3] | outcome [18] | Potency [4] | outcome [5] | outcome [7] | outcome [9] | outcome [10] | outcome [11] | outcome [12] | Potency [13] | outcome [14] | Potency [15] | Potency [16]

COc1ccc(/C(C)=C/C(=O)O)c(OC)c1
inactive: Potency [1] | outcome [2] | Potency [3] | Potency [4] | outcome [5] | outcome [8] | outcome [9] | outcome [10] | outcome [11] | outcome [12] | Potency [13] | outcome [14] | Potency [15] | Potency [16]

NC(=O)c1ccccc1
inactive: Potency [1] | outcome [17] | outcome [18] | Potency [4] | outcome [5] | outcome [6] | outcome [7] | outcome [8] | outcome [9] | outcome [10] | outcome [11] | outcome [12] | Potency [13] | outcome [14] | Potency [15] | Potency [16]

COC(=O)C(C)(C)C
inactive: Potency [1] | outcome [17] | Potency [3] | outcome [18] | outcome [5] | outcome [6] | outcome [8] | outcome [9] | outcome [10] | outcome [11] | outcome [12] | Potency [13] | outcome [14] | Potency [15]

O=C(O)c1ccccc1-n1cc(C(=O)O)c(=O)c2cc(Nc3c(F)cc(F)cc3Cl)c(Cl)cc21
inactive: Potency [1] | outcome [2] | outcome [17] | Potency [3] | outcome [18] | outcome [5] | outcome [6] | outcome [7] | outcome [9] | outcome [10] | outcome [11] | outcome [12] | Potency [13] | outcome [14] | Potency [15]

COC=O
inactive: viability change, negative = cytotoxic [3] 22% [at 5.95 µM] | viability change, negative = cytotoxic [8] 18% [at 6.95 µM] | activation [9] 0.465% [at 6.95 µM] | activity, negative = cytotoxic [10] -3.71% [at 6.95 µM] | activation [11] -0.899% [at 6.95 µM] | activity change, negative = cytotoxicity [12] -18.1% [at 6.95 µM] | activity, negative = cytotoxicity [20] -1.04% [at 8.39 µM] | activity change, negative = inhibition [13] -0.709% [at 8.39 µM] | activation [15] -1.7% [at 6.97 µM]

C=Cc1ccc(C=C)cc1
inactive: Potency [1] | outcome [2] | outcome [17] | outcome [18] | Potency [4] | outcome [7] | outcome [8] | outcome [9] | outcome [10] | outcome [11] | outcome [12] | Potency [13] | outcome [14] | Potency [15] | Potency [16]
